Reference: PubChem BioAssay
Inconclusive results are not listed. Calls of active or inactive are those of the source.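 The calls were made as follows, unless noted: active = viability at or below 10% of carrier control in both of two separate runs; inconclusive = viability at or below 10% in only one of the two runs; inactive = the rest.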

Tests used:
[1] = Her2 expression decrease, cell viability multiplex – SKBR3 breast tumor cells, AlphaScreen, ATP viability, primary screen (AID 461;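 active = Her2 level under about 52% in both replicate screens, with viability over 70% of control, limit read from the data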;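 as to Her2 level: lower value means less Her2 protein in the cells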;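 as to viability: percent of carrier control wells set as 100% viability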); conditions: SKBR3 Her2 protein level, 18-24 h, measured here: SKBR3 viability, ATP luminescence, at 10 µM
[2] = molecular target: Receptor tyrosine-protein kinase erbB-2 (Homo sapiens) (UniProt P04626); assay: as above; conditions: 18-24 h, at 10 µM, stronger effect = lower value
[3] = reduced viability of SK-BR-3 breast cancer cells – cell-based, 24 h, human, pilot screen (AID 572); conditions: SK-BR-3 viability, CellTiter-Glo luminescence, at 10 µM, stronger effect = lower value;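 also: compound exposure lasted between 18 and 24 h rather than exactly 24 h; 100% = carrier-treated control wells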
[4] = HUVEC growth inhibition – cell-based, human, primary screen (AID 575;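 active = viability at or below 30% in both replicate assays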;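 also: 100% = median of untreated cell wells with 0.1% DMSO on each plate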); conditions: HUVEC proliferation, CellTiter-Glo luminescence, 72 h; at 10 µM; stronger effect = lower value
[5] = H69AR cell proliferation blockers – human, duplicate replicates, primary screen (AID 580;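 active = viability at or under a set limit in both replicates, limit being median viability minus 3 SD, cut at about 48% in these data, passing the limit was not always enough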;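 also: 100% = mean luminescence of untreated wells and 0% = no signal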); conditions: H69AR lung tumor cells viability, ATP luminescence, 72 h; at 10 µM; stronger effect = lower value
[6] = MRP1 drug-resistance reversers in H69AR cells – cell-based, doxorubicin co-treatment, pilot screen (AID 601;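 active = viability loss from added drug above about 55%, and viability with drug at most 40%, in both replicates, limit read from the data, passing the limit was not always enough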); conditions: CellTiter-Glo, 72 h, at 10 µM; for differential viability (reversal): stronger effect = higher value
[7] = yeast transport mutant growth inhibition pilot in 384-well plates, post-Golgi transport modulator project (AID 636; in the data active = inhibition above about 31%); conditions: absorbance 615 nm, about 18 h, stronger effect = higher value
[8] = growth suppression of yeast trafficking mutant, preliminary HTS, modulators of trafficking downstream of Golgi apparatus project, 1536-format plate, OD 615 nm (AID 637; in the data active = inhibition above about 30%); conditions: yeast transport mutant growth, absorbance 615 nm, 18 h; stronger effect = higher value
[9] = S. cerevisiae growth inhibition in permissive medium (OD615), pilot counter-assay for S. cerevisiae lifespan shortening project, permissive growth control (AID 705;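 active = growth inhibition above 25% in both replicates, a cutoff set 3 SD above the mean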); conditions: OD615, 24 h, at 10 µM, stronger effect = higher value
[10] = S. cerevisiae growth inhibition in restrictive medium, OD615, pilot screen, restrictive growth control, yeast lifespan reduction project (AID 706;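 active = growth inhibition above a set limit, 3 SD over mean compound inhibition, in both replicates, cut at about 43% in these data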;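 also: modified DeaD lifespan yeast strain shifted to restrictive glucose medium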); conditions: OD615, 48 h, at 10 µM, stronger effect = higher value
[11] = doxorubicin toxicity protection in MRP-1 cells – H69AR cells, CellTiter-Glo, duplicate, MRP-1 activator project, pilot screen (AID 807;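 active = viability increase at or above a cutoff of the median across tested compounds plus 3 SD, cut at about 8.5% in these data, passing the limit was not always enough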;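 also: compound pretreatment 18-22 h then 72 h combined with doxorubicin; 0% = doxorubicin alone and 100% = vehicle without doxorubicin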); conditions: H69AR viability with doxorubicin, CellTiter-Glo luminescence; at 10 µM; stronger effect = higher value
[12] = viability of HCT116 without oncogenic beta-catenin – human colon tumor cells, pilot screen (AID 823;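 active = cell viability at or below a set limit in both duplicate runs, the limit being the all-compound median minus 4 SD, cut at about 23% in these data, passing the limit was not always enough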;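 also: 0% = wells killed by 20 µM Hyamine and 100% = untreated DMSO cell wells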); conditions: HCT116 beta-catenin knockout viability, CellTiter-Glo, 60 h; at 10 µM; stronger effect = lower value
[13] = viability of PTEN-null HCT116 cells – cell-based, HCT116 clonal line, CellTiter-Glo, pilot screen (AID 824;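 active = viability at or below 27.92% in each of two runs, the all-compound median minus 4 SD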;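 also: 0% = 20 µM Hyamine control and 100% = vehicle cell control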); conditions: HCT116 PTEN-deleted viability, 60 h, at 10 µM, stronger effect = lower value
[14] = RAM pathway blockade in budding yeast – dse1pr::URA3 reporter, 5-FOA selection, pilot screen (AID 869;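 active = inhibition over a set limit, the all-compound mean plus 3 SD, in both replicate runs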;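 also: 0% = DMSO wells with no growth and 100% = 10 µM 1-NA-PP1 with full growth; RAM network block rescues cells from 5-FOA so hits raise OD615 growth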); conditions: S. cerevisiae dse1pr::URA3 5-FOA growth, OD615, 2 d; at 10 µM; stronger effect = higher value; strain carries analog-sensitive mutant Cbk1 kinase
[15] = RAM signaling pathway blockade in yeast – S. cerevisiae, Pdr1DBD-CYC8 efflux-inhibited sensitized strain, primary screen (AID 1298;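 active = RAM network inhibition above 8.4% in each of two replicates, 3 SD over the compound average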;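 also: 0% = DMSO untreated cells without growth and 100% = 10 µM 1-NA-PP1 full growth; higher means more yeast growth rescued from 5-FOA killing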); conditions: S. cerevisiae cbk1-as DSE1-URA3 strain, 5-FOA growth OD615, 2 d; at 50 µM; stronger effect = higher value
[16] = H69AR cells + 2 uM doxorubicin, measured here: viability with 2 uM doxorubicin, stronger effect = lower value
[17] = H69AR cells, compound alone cytotoxicity

Sequence of Receptor tyrosine-protein kinase erbB-2 (Homo sapiens) (P04626 whole entry, looked up): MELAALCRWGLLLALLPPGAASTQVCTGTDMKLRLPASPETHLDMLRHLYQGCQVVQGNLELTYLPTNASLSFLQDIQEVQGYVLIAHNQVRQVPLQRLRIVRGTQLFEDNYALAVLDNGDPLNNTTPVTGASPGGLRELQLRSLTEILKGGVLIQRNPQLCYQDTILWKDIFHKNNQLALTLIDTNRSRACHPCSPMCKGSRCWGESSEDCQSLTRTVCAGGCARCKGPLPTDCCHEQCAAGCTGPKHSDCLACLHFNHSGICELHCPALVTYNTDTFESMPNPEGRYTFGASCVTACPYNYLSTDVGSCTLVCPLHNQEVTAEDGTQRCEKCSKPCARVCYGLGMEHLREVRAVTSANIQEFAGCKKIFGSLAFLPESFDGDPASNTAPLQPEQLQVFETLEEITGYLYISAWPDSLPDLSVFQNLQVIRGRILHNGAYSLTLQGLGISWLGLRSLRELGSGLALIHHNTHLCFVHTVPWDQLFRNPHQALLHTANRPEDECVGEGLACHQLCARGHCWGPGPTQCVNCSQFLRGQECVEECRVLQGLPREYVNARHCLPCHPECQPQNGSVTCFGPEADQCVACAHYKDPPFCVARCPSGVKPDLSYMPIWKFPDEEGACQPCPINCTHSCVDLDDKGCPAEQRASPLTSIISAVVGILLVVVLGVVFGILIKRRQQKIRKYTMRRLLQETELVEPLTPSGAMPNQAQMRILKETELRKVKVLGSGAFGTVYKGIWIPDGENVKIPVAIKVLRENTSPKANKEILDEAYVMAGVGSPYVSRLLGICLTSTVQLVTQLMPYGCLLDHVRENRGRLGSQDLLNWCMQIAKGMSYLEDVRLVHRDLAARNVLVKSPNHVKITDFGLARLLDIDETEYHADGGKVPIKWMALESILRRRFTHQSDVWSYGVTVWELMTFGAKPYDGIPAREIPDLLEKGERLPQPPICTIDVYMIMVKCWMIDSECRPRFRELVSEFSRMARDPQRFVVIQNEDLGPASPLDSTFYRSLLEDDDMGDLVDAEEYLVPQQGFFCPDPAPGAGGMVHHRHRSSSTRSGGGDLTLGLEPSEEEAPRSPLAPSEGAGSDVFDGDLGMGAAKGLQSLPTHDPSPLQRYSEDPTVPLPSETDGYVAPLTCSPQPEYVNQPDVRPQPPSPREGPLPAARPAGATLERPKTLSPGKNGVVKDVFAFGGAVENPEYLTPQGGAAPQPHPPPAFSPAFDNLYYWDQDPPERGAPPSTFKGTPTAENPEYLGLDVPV

Compound	viability [1]	Her2 level [2]	viability [3]	viability [4]	viability [5]	differential viability (reversal) ([6]; H69AR cells + 2 uM doxorubicin)	viability [6, 16]	viability [6, 17]	inhibition [7]	inhibition [8]	growth inhibition [9]	growth inhibition [10]	viability increase [11]	viability [12]	viability [13]	inhibition [14]	RAM network inhibition [15]
CC12CN3CC(C)(CN(C1)C3c1ccc(Cl)cc1Cl)C2=O (stereo not drawn)	97%	102% (inactive)	97% (inactive)	101% (inactive)	80.9% (inactive)	-7.23% (inactive)	88.2%	80.9%	-2.67% (inactive)	-3% (inactive)	-17.2% (inactive)	-1.12% (inactive)	-2.71% (inactive)	93.4% (inactive)	95.3% (inactive)	1.56% (inactive)	-0.11% (inactive)
O=C(Nn1cnnc1)C1Cc2ccccc2CN1S(=O)(=O)c1ccc(F)cc1 (stereo not drawn)	112%	97% (inactive)	112% (inactive)	90.4% (inactive)	97.2% (inactive)	-1.64% (inactive)	98.8%	97.2%	-5.95% (inactive)	4.75% (inactive)	-1.04% (inactive)	5.43% (inactive)	0.15% (inactive)	101% (inactive)	102% (inactive)	0.38% (inactive)	4.84% (inactive)
COCCOC(=O)C1=C(C)N=c2s/c(=C\c3cccs3)c(=O)n2C1c1cccs1 (stereo not drawn)	91.5%	77% (inactive)	91.5% (inactive)	82.4% (inactive)	71.9% (inactive)	-4.05% (inactive)	75.9%	71.9%	-6.89% (inactive)	-8.17% (inactive)	-9.14% (inactive)	1.78% (inactive)	-0.91% (inactive)	86.3% (inactive)	82.7% (inactive)	2.83% (inactive)	6.91% (inactive)
O=C(O)C1CC=CCC1C(=O)Nc1cccc(F)c1 (stereo not drawn)	94%	94% (inactive)	94% (inactive)	88.1% (inactive)	87.1% (inactive)	-1.18% (inactive)	88.3%	87.1%	-2.99% (inactive)	-5.17% (inactive)	-1.99% (inactive)	-0.35% (inactive)	-0.78% (inactive)	102% (inactive)	100% (inactive)	1.86% (inactive)	1.15% (inactive)
